In all, about 16,000 compounds went through this assay and about 5,100 (32%) were called active. Inconclusive results (about 25%) are left out. The list shows a part of the results. Unmarked numbers belong to inactive results. The call rests on the fitted dose curve; in most records, active means well fitted curve in the direction sought with a large enough effect; inconclusive means small, poorly fitted or top-dose-only effect, or effect the other way; inactive means no such curve, though single readings can be large or run the other way.
target: Cytochrome P450 3A4 (Homo sapiens) (UniProt P08684); assay: Cytochrome panel assay with activity outcomes; settings: recombinant CYP, pro-luciferin dealkylation, luminescence, p450-cyp3a4; series mostly up to 57.1 µM; activity, negative = inhibition: at the top concentration
Sequence (P08684 whole entry, looked up): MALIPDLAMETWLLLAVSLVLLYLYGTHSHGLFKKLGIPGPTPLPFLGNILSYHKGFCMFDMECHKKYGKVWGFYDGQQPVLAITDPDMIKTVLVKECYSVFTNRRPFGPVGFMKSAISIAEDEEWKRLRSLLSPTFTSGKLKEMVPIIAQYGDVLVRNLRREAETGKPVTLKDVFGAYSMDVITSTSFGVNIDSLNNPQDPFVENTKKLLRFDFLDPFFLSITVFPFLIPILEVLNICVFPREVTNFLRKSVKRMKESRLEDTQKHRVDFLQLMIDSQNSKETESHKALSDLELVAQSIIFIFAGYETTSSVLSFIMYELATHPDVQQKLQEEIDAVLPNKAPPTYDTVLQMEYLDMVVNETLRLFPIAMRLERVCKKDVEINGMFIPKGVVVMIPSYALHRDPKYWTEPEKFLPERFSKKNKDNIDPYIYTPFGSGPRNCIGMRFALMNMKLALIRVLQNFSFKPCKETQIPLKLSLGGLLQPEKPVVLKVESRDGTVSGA
On the % scale 0 is the no-effect control and ±100 the full control effect.

| Structure (SMILES) | activity, negative = inhibition | AC50 |
| --- | --- | --- |
| c1ccc(C[C@@H](Nc2cccnc2)c2ccccc2)cc1 |  | 3.16 µM (active) |
| O=c1ccc(NS(=O)(=O)c2ccc(Cl)cc2)cn1Cc1ccc(Cl)c(Cl)c1 |  | 5.62 µM (active) |
| C=CCn1c(SCC(=O)Nc2c(C)n(C)n(-c3ccccc3)c2=O)nc2sc(C)c(-c3ccccc3)c2c1=O |  | 2.51 µM (active) |
| CCOC(=O)c1ccc(NC(=O)COc2ccccc2OC)cc1 |  | 31.6 µM (active) |
| O=C1N=C(N2CCOCC2)S/C1=C\C=C/c1ccccc1 | -1.29% |  |
| CCn1c2ccccc2c2cc(NC(=O)C/C(C)=N/NC(=O)c3ccccc3N)ccc21 |  | 7.08 µM (active) |
| Cn1c(=O)n(CC#N)c2ccccc21 | -1.21% [at 2.29 µM] |  |
| Cc1cc(=O)c2c(O)c(O)ccc2o1 | -19.3% |  |
| O=C(Nc1ccc(Cl)cc1)NC1CCCCC1 | 9.33% [at 2.29 µM] |  |
| CC(C)(C)NC[C@@H](O)COc1ccccc1C1CCCC1 | -7.01% [at 25.6 µM] |  |
| O=C(NC(N1CCCC1)C(Cl)(Cl)Cl)c1ccccc1 (stereo not given) | -21.3% |  |
| CCC(C)N1C(=O)C2C(C(=O)Nc3cccc(OC)c3)C3C=CC2(O3)C1C(=O)NC1CCCCC1C (stereo not given) |  | 15.8 µM (active) |
| O=C(CC1C(=O)N(c2ccc(Cl)cc2)C(=S)N1CCc1ccncc1)Nc1ccc(F)cc1 (stereo not given) |  | 1.26 µM (active) |
| CNC(=O)c1nnn(Cc2ccccc2)c1NC(=O)C(F)(F)F | 11.1% |  |
| C(=N\N1CCN(C2c3ccccc3-c3ccccc32)CC1)/c1cccnc1 |  | 12.6 µM (active) |
| [O-][N+](CCO)(CCO)c1ncnc2nc[nH]c12 | -0.379% [at 11.4 µM] |  |
| Cn1c(=O)c(-c2ccc(Cl)cc2)nc2cnc(Nc3ccccc3)nc21 | -6.47% |  |
| Cn1cccc1C(=O)N1CCC[C@@]2(CCN(Cc3ccc(C#N)cc3)C2)C1 |  | 12.6 µM (active) |
| Cn1cc(-c2nc3cncnc3n(-c3ccccc3)c2=O)c2ccccc21 |  | 10 µM (active) |
| CCN=C(Nc1cccc(F)c1)SC1CC(=O)N(c2ccc(OC)cc2)C1=O (stereo not given) |  | 6.31 µM (active) |
| Cc1cc(O)c(/C=N/Nc2cccc(Cl)c2)c(=O)o1 |  | 5.62 µM (active) |
| COc1ccc(N2C(=O)CSC2c2cccc(F)c2)c(OC)c1 (stereo not given) |  | 12.6 µM (active) |
| CCNC(=S)N1CC(C)OC(C)C1 (stereo not given) | 1.05% |  |
| CC1CCCN(C/C=C/c2ccccc2[N+](=O)[O-])C1 (stereo not given) | 0.0233% |  |

| Structure (SMILES) | activity, negative = inhibition | AC50 |
| --- | --- | --- |
| COCCCNC(=O)CN(c1ccc(OC)cc1)S(=O)(=O)c1ccc(NC(C)=O)cc1 |  | 12.6 µM (active) |
| O=C(NCc1ccccc1)c1ccc(S(=O)(=O)N2CCCc3ccccc32)cc1 |  | 10 µM (active) |
| O=c1c2ccccc2nc2n1CCC2 | -1.04% |  |
| CCOC(=O)N/N=C1/C[C@@H](O)[C@@H](O)[C@@H]2[C@@H]3C(=O)N(CC)C(=O)[C@H]3CC[C@H]12 | -6.5% [at 11.4 µM] |  |
| COc1cccc(Cn2c(=O)c(-c3ccccc3)nc3cnc(N4CCNCC4)nc32)c1 |  | 20 µM (active) |
| CC(=O)OCC1=C(C(=O)O)N2C(=O)[C@@H](NC(=O)Cc3cccs3)[C@@H]2SC1 | 2.84% [at 25.6 µM] |  |
| O=C(COc1ccc(Cl)cc1)NCCC1=CCCCC1 | -14.7% [at 11.4 µM] |  |
| Cc1cc(=O)oc(C)c1C(=O)NCCCN1CCN(c2ccc(F)cc2)CC1 | -12.9% |  |
| CC1(C)C(=O)C(c2ccccc2)=C2CN3C(=O)N(CCc4ccccc4)C(=O)C3(Cc3ccccc3)C=C21 (stereo not given) |  | 2 µM (active) |
| COc1cc(OC)c(C2C(C(=O)Nc3ccc(C)cc3C)=C(C)Nc3ncnn32)cc1OC (stereo not given) |  | 8.91 µM (active) |
| O=C(Cc1ccccc1)N/N=C\c1ccc(Br)o1 | -20.2% |  |
| C[C@@H]1C(=O)N(C)C(=O)c2nc[nH]c21 | -3.89% |  |
| CNC(=O)[C@H](C)[C@H]1C[C@]1(C)[C@H](NC(=O)OCc1ccccc1)c1ccccc1 |  | 2 µM (active) |
| COc1ccc(C)cc1NC(=O)CSc1nnc(-c2ccc(OC)c(OC)c2)n1N |  | 7.94 µM (active) |
| CC[N+](C)(C)c1cccc(O)c1 | -3.37% |  |
| Cc1cc(=O)[nH]c(-n2[nH]c(C)cc2=O)n1 | -20% |  |
| CN(C)CCCN1CCC2(CCC(C(C)(C)C)CC2)CC1 | 1.95% [at 11.4 µM] |  |
| COc1ccc(S(=O)(=O)N(CC(=O)N2CCCC2)Cc2ccccc2)cc1 |  | 4.47 µM (active) |
| Cc1cccc(C)c1NC(=S)NC(=O)CCc1ccccc1 |  | 12.6 µM (active) |
| COc1ncc2ncc(=O)n(CCC#N)c2n1 | -14.1% |  |
| Cn1c(=O)c2[nH]c(CCCCc3nc4ccccc4[nH]3)nc2n(C)c1=O | -19% [at 11.4 µM] |  |
| CC(C)n1nnnc1SCC(=O)c1ccc2c(c1)OCCO2 | -28.3% |  |
| CC1CCOC2(O1)C(=O)N(CN1CCN(c3ccccc3F)CC1)c1ccccc12 (stereo not given) | -17.6% |  |
| Cc1noc(C)c1C(=O)N1CCC2(CCN(Cc3nccs3)CC2)CC1 |  | inactive |

| Structure (SMILES) | activity, negative = inhibition | AC50 |
| --- | --- | --- |
| CCOc1c2ccc(C(=O)NCCCCc3ccccc3)cc2nn1C | -28.7% |  |
| COc1cc(C2C(C(=O)c3ccc(C)o3)=C(O)C(=O)N2CCc2ccccc2)ccc1O (stereo not given) | -10.4% |  |
| O=C(NC(NC(=S)Nc1cc(Cl)ccc1Cl)C(Cl)(Cl)Cl)c1ccco1 (stereo not given) |  | 6.31 µM (active) |
| CCNC(=S)NNC(=O)c1cc(C)on1 | -5.44% |  |
| C[C@@H](c1ccccc1)N1C(=O)[C@H]2[C@H]3[C@H](O)[C@H](O)C/C(=N/OC[C@@H](O)COCc4ccco4)[C@H]3CC[C@@H]2C1=O |  | 3.98 µM (active) |
| CC1CCN(C(=O)Nc2ccc3nsnc3c2)CC1 | -28.8% |  |
| COc1ccc2c(c1)OC1=C(C(=O)CCC1)C2C1=C(O)CCCC1=O (stereo not given) | -28% |  |
| Cc1noc(C)c1CS(=O)(=O)c1ccc(Br)cc1 |  | 15.8 µM (active) |
| O=C(COC(=O)c1cccnc1Cl)c1ccccc1 | -13.3% |  |
| C/C(=N\NC(=O)c1cccc(C)c1)c1cccc(NC(=O)c2ccco2)c1 | -7.23% [at 2.29 µM] |  |
| C[C@@H]1/C=C\CC(=O)OC[C@H](C)C(=O)N2CCC[C@@H]2C(=O)OC1 | -18.8% [at 11.4 µM] |  |
| CC(=O)NCCc1c(Cc2ccccc2)[nH]c2ccccc12 |  | 7.94 µM (active) |
| Cc1ccc(C2C(C(=O)c3sc(C)nc3C)=C(O)C(=O)N2CCN2CCOCC2)o1 (stereo not given) | -18.5% |  |
| CC(C)CN1CC[C@@]2(CCCN(C(=O)c3cc(C(F)(F)F)cc(C(F)(F)F)c3)C2)C1 |  | 12.6 µM (active) |
| COc1ccc(O[C@H]2C=C[C@@H](c3ccccc3)O[C@H]2COC(=O)CC/C(C)=N\O[C@@H](C)CN2CCCc3nc(C)c(C)cc32)cc1 |  | 3.16 µM (active) |
| Cc1ccc(-c2ccc(/C=N\NC(=O)c3cc4c(ccc5ccccc54)o3)o2)cc1[N+](=O)[O-] | -21.4% |  |
| O=C(O)CN(CCOCCOCCN(CC(=O)O)CC(=O)O)CC(=O)O | 6.56% |  |
| CCc1nnc(NC(=O)C2Cc3ccccc3CN2S(=O)(=O)c2ccc(C)cc2)s1 (stereo not given) |  | 6.31 µM (active) |
| CCN(C1CCCCC1)S(=O)(=O)c1ccc(S(=O)(=O)NCc2ccncc2)cc1 |  | 7.08 µM (active) |
| O=c1nc(N2CCCCCC2)nc(N2CCCCCC2)[nH]1 | -19.4% |  |
| O=C1CC(N(O)C2CC(=O)N(Cc3ccccc3)C2=O)C(=O)N1Cc1ccccc1 (stereo not given) |  | 10 µM (active) |
| O=C(CSc1nc2ccccc2o1)Nc1nc2ccccc2s1 | -7.57% [at 2.29 µM] |  |
| Nc1ccccc1Nc1ccccc1 | -23.8% [at 11.4 µM] |  |
| COCC(=O)N1CCC2(CCCN(Cc3ccccc3)C2)CC1 | -23.3% |  |

| Structure (SMILES) | activity, negative = inhibition | AC50 |
| --- | --- | --- |
| O=C(c1ccccc1)[C@@H]1O[C@H]1c1ccc(-c2ccccc2)cc1 | -23.2% |  |
| CC(=O)NC1=NC(=O)CS1 | -4.9% |  |
| CC(Sc1nc(-c2ccccc2)cc(C(F)(F)F)n1)C(=O)N1CCCCC1 (stereo not given) |  | 7.08 µM (active) |
| Cc1ccc(S(=O)(=O)N(CCCN2CCCC2=O)Cc2cc3c(C)ccc(C)c3[nH]c2=O)cc1 |  | 1.12 µM (active) |
| Cc1nc(S(=O)(=O)NC2CCCCC2)c(C#N)c(C)c1Cl |  | 7.94 µM (active) |
| CC(C)C(=O)Nc1ccc(Sc2ccc(F)cc2)cc1 | -3.21% |  |
| Cc1ccc(C2CC2C(=O)NN)cc1 (stereo not given) |  | 7.94 µM (active) |
| Cc1noc(C)c1C(=O)N1CCC[C@@]2(CCN(C(=O)Nc3cccc(F)c3)C2)C1 |  | 5.01 µM (active) |
| O=C(CCN1CCN(c2ccccc2F)CC1)Nc1ccccc1F | -5.33% |  |
| CN(C)C=Nc1ccc2nn(-c3ccccc3)nc2c1 | -3.41% [at 2.29 µM] |  |
| Cc1nn(-c2ccccc2)c(Cl)c1C(=O)Nc1c(C)n(C)n(-c2ccccc2)c1=O | -15.6% |  |
| CC(C)NC(=O)N1CC2(CCN(S(=O)(=O)c3ccccc3)CC2)C1 | -13.8% |  |
| Cc1ccc(S(=O)(=O)N[C@H]2COC(=O)C/C=C\[C@@H](C)[C@H](NS(=O)(=O)c3ccc(C)cc3)COC(=O)C/C=C\[C@H]2C)cc1 |  | 3.16 µM (active) |
| CCOc1c(Cl)cc(C(=O)Nc2ccccc2-c2ccccc2)cc1Cl |  | 14.1 µM (active) |
| CCOC(=O)c1cnc(N(C)C)nc1SC(=N)N | -4.2% [at 11.4 µM] |  |
| CC(=O)NCCNc1ncnc2ccc(-c3ccccc3Cl)cc12 |  | 15.8 µM (active) |
| O=[N+]([O-])/C=C\c1cc2ccccc2[nH]1 | -22.3% [at 11.4 µM] |  |
| O=C(CSC1CC(=O)N(CC(c2ccccc2)c2ccccc2)C1=O)Nc1ccc(Cl)cc1 (stereo not given) |  | 8.91 µM (active) |
| CCOc1ccc(N=C2NC(=O)C(CC(=O)O)S2)cc1 (stereo not given) | -1.23% |  |
| O=C(O)[C@H](CCc1ccccc1)N1C(=O)c2ccccc2C1=O | 9.26% [at 11.4 µM] |  |
| Cc1sc(NC(=O)/C=C/c2ccc(C(C)C)cc2)c(C#N)c1C | -11.7% |  |
| C[N+](C)([O-])CCC=C1c2ccccc2CCc2ccccc21 |  | 1.26 µM (active) |
| CC(C)Cn1c(-c2nn(C)cc2Cl)n[nH]c1=S | -22% |  |

Reference: PubChem BioAssay AID1851 (National Center for Advancing Translational Sciences (NCATS), 2009)
